Measurements reported in PubChem BioAssay AID720533 (National Center for Advancing Translational Sciences (NCATS), 2013).
“And” between values parts separate entries of the source, which are not always exact repeats. Equal values may be shown once. Hit rate of the full screen: of about 18,000 compounds, about 750 (4.2%) were called active. Roughly 13% stayed inconclusive and do not appear here. The call rests on the fitted dose curve; tested in HEK293 cells. This excerpt belongs to a sample that is enriched for actives. Where a structure was tested more than once in an assay, its records may differ in their call.

Assay: qHTS for Inhibitors of binding or entry into cells for Lassa Virus
Conditions: Lassa virus pseudotyped entry inhibition, cell-based qHTS; series mostly up to 49.2 µM; activity change, negative = inhibition: at the top concentration
On the % scale 0 is the no-effect control and ±100 the full control effect; potency means the concentration at half of the fitted maximal effect.

Structure (SMILES) | activity change, negative = inhibition | Potency
CCc1cc2c(nc1CC)CCN(CCC(C)=NOC[C@@H](O)COCc1ccco1)C2 | 3.34% [at 8.59 µM] (inactive) | 
COc1ccc(-n2c(CNC(=O)c3cc(C(F)(F)F)ccc3Cl)nnc2SC)cc1 | 0.159% (inactive) | 
COc1ccc(C2=C(N3CCc4ccccc43)C(=O)NC2=O)cc1 | -26.5% (inactive) | 
CCOC(=O)CCN1C(=O)[C@@H]2[C@H]3[C@H](O)[C@H](O)CC(=NOCC(C)C)[C@@H]3CC[C@H]2C1=O | -24.6% [at 8.59 µM] (inactive) | 
C[C@@H]1C[C@H]2CC[C@H](O2)[C@H](C)C(=O)O[C@@H](C)C[C@@H]2CC[C@@H](O2)[C@@H](C)C(=O)O[C@H](C)C[C@H]2CC[C@H](O2)[C@H](C)C(=O)O[C@@H](C)C[C@@H]2CC[C@@H](O2)[C@@H](C)C(=O)O1 |  | 0.562 µM (active)
OCCN1CCN(CC/C=C2\c3ccccc3Sc3ccc(C(F)(F)F)cc32)CC1 | -11% [at 17.8 µM] (inactive) | 
COc1ccc(CNS(=O)(=O)c2cc(Br)ccc2Br)cc1 | 15.9% (inactive) | 
COc1ccc(C[C@H](N)C(=O)N[C@@H]2[C@H](O)[C@H](n3cnc4c(N(C)C)ncnc43)O[C@@H]2CO)cc1 |  | 2.51 µM (active)
CO[C@@]12[C@@H](COC(N)=O)C3=C(C(=O)C(C)=C(N)C3=O)N1C[C@@H]1N[C@@H]12 | -2.25% (inactive) | 
COc1cc(C(=O)N2CCOCC2)cc(OC)c1OC | inactive | 
CCCc1c2oc(C(=O)O)cc(=O)c2cc2c(=O)cc(C(=O)O)n(CC)c12 | -11.3% (inactive) | 
O[C@H]1CN(CC2CCCCC2)[C@@H](c2ccccc2)C[C@H]1n1cc(-c2ccc(F)cc2)nn1 | -22.3% (inactive) | 
COc1ccccc1-c1ccnc(-n2ncc(C(=O)NCCCN3CCOCC3)c2C)n1 | 3.84% (inactive) | 
Cc1ccc(-c2ccnc(-n3ncc(C(=O)N(C)Cc4cccc5ncccc45)c3C3CC3)n2)o1 | -21.1% (inactive) | 
Cc1cccc(CNC(=O)c2cnn(-c3nccc(-c4ccccc4F)n3)c2C2CC2)n1 | -0.396% (inactive) | 
CC1OC(OCC2OC(Oc3c(-c4ccc(O)c(O)c4)oc4cc(O)cc(O)c4c3=O)C(O)C(O)C2O)[C@@H](O)C(O)C1O (stereo partly drawn) | -10.4% (inactive) | 
Nc1nc2[nH]c(=O)c(=O)[nH]c2c(=O)[nH]1 | 5.82% (inactive) | 
C=C1/C(=C\C=C2\CCCC3(C)C2CCC3C(C)/C=C/C(O)C2CC2)CC(O)CC1O (stereo not drawn) |  | 10 µM (active)
Fc1cccc(/C=N\N=C/c2cccc(F)c2)c1 | 2.67% (inactive) | 
CCCCCCN1C[C@@H](O)[C@H](n2cc(-c3ccc(F)cc3)nn2)C[C@H]1c1ccccc1 | -27.3% (inactive) | 
O=C(OCc1ccccc1)c1ccc(O)cc1 | 5.78% (inactive) | 
C=C(C)C(O)C=CC=Cc1ccccc1 (stereo not drawn) | 46.4% [at 8.59 µM] (inactive) | 
NS(=O)(=O)c1ccc(N=Nc2c(O)[nH]c3cccc(CCc4ccncc4)c23)cc1 | 27.4% (inactive) | 
CO[C@H]1C=CO[C@@]2(C)Oc3c(C)c(O)c4c(O)c(c(/C=N/N5CCN(C)CC5)c(O)c4c3C2=O)NC(=O)/C(C)=C\C=C[C@H](C)[C@H](O)[C@@H](C)[C@@H](O)[C@@H](C)[C@H](OC(C)=O)[C@@H]1C | -2.8% (inactive) | 
Nc1nccc(-c2c(-c3ccc(F)cc3)ncn2CCCN2CCOCC2)n1 | 97% (inactive) | 
CC(O)[C@@H](N)C(=O)O (stereo partly drawn) | -10.8% (inactive) | 

Structure (SMILES) | activity change, negative = inhibition | Potency
COc1ccc(NC(=O)C[C@H]2C(=O)N(CCc3ccccc3)C[C@@H]2C)cc1 | -3.95% (inactive) | 
CCC1CN(CCNC(=O)c2cccnc2C)Cc2cc(OC)ccc2O1 (stereo not drawn) | -1.24% (inactive) | 
CCC1CN(CCNC(=O)c2ccsc2)Cc2cc(OC)ccc2O1 (stereo not drawn) | -13.6% (inactive) | 
O=C(Nc1cccc(C(F)(F)F)c1)c1cc(Br)cc(Br)c1O |  | 3.98 µM (active)
O=c1[nH]c(=O)c2nc3ccccc3nc2[nH]1 | 4.84% (inactive) | 
O=C(CCN1Cc2ccccc2OC(c2ccccc2)C1)N[C@@H]1CS(=O)(=O)C[C@H]1O (stereo partly drawn) | -3.72% (inactive) | 
CS(=O)(=O)c1ccc(Oc2nccc(-c3c(-c4ccc(F)cc4)ncn3C3CCNCC3)n2)cc1 | -23.2% (inactive) | 
Nc1nc(-c2ccc3c(c2)C(=Cc2cc(Br)c(O)c(Br)c2)C(=O)N3)cs1 | 9.64% (inactive) | 
CCCCN1C[C@H](c2ccc(Br)cc2)[C@@H](CC(=O)Nc2ccc(Br)cc2)C1=O | -23.4% (inactive) | 
CC(C)C[C@@H](CC(=O)N[C@@H](CCC(=O)O)CC(=O)O)NC(=O)[C@@H]1CCCC[C@H]1NC(=O)C[C@@H](NC(=O)C[C@H](Cc1c[nH]c2ccccc12)NC(=O)[C@@H]1CCCC[C@H]1N)C(C)C | -0.613% (inactive) | 
CC(C)[C@@H](CO[Si](C)(C)C(C)(C)C)N1C[C@@H](N2CCCC2)CS1(=O)=O | -10.9% (inactive) | 
COc1ccc(-c2c(C)cc3oc(=O)cc(-c4ccccc4)c3c2C)cc1F | 8.65% (inactive) | 
COC(=O)c1ccccc1-c1cc(C)cc2c1OC(CNC(=O)C1CCOC1)C2 (stereo not drawn) | -27.8% (inactive) | 
CCc1noc(C)c1C(=O)NCCN1Cc2cc(OC)ccc2OC(CC)C1 (stereo not drawn) | -8.14% (inactive) | 
COc1ccc(CC2c3cc(OC)c(OC)cc3CC[N+]2(C)CCC(=O)OCCCCCOC(=O)CC[N+]2(C)CCc3cc(OC)c(OC)cc3C2Cc2ccc(OC)c(OC)c2)cc1OC (stereo not drawn) | -6.74% [at 17.8 µM] (inactive) | 
O=C(C1CCCCC1)N1C[C@H](O)[C@H](n2cc(-c3ccc(F)cc3)nn2)C[C@@H]1c1ccccc1 | -16.6% (inactive) | 
CCS(=O)(=O)N(C)[C@@H]1c2cc(C#N)ccc2OC(C)(C)[C@H]1O | inactive | 
CC(=O)Oc1ccccc1C(=O)Nc1ncc([N+](=O)[O-])s1 |  | 7.94 µM (active)
O=S(O)CNc1ccc(S(=O)(=O)c2ccc(NCS(=O)O)cc2)cc1 | 1.37% (inactive) | 
CN1CC(O)c2cc(N=NC(N)=O)c(O)cc21 (stereo not drawn) | -5.48% (inactive) | 
C=C(CCN1C=C(C(=O)OCC)C(c2ccccc2)NC1=O)OC (stereo not drawn) | -11% [at 8.59 µM] (inactive) | 
C=CCOC(=O)C(=C)C | -1% (inactive) | 
COC1=C[C@H](C(=O)NCc2ccccc2)[C@@]2(C)Cc3ccccc3[C@@H]2CC1=O | -4.25% [at 8.59 µM] (inactive) | 
CC1C(=O)N(Cc2cn(Cc3ccco3)nn2)CCS(=O)(=O)N1Cc1ccc(-c2cccc(CO)c2)cc1 (stereo not drawn) | -19.8% (inactive) | 
CCn1ccnc1C[C@@H]1COc2ccccc2O1 | 19.4% (inactive) | 
CCCCCCN1C[C@H](O)[C@@H](n2cc(COC(=O)c3ccccc3)nn2)C[C@H]1c1ccc(Cl)cc1 | -31.6% (inactive) | 

Structure (SMILES) | activity change, negative = inhibition | Potency
CC[N+](C)(CC)CCC[n+]1c(-c2ccccc2)c2cc(N)ccc2c2ccc(N)cc21 |  | 3.16 µM (active)
CC(=O)OC[C@H]1O[C@H](C#CCCCc2ccccc2)C=C[C@H]1OC(C)=O | -26.7% [at 8.59 µM] (inactive) | 
CC(=O)c1c(O)c(C)c(O)c(Cc2c(O)c3c(c(C(=O)/C=C/c4ccccc4)c2O)OC(C)(C)C=C3)c1O | inactive | 
CCCCCCCC/C=C\CCCCCCCC(=O)NCC(=O)O | -9.14% (inactive) | 
COCOc1cc(OC)ccc1C(=O)/C=C/c1ccc([N+](=O)[O-])cc1 | -5.23% (inactive) | 
COc1ccc(CN(C)CCn2cc(C(=O)N3CCSCC3)nn2)cc1C | -12% (inactive) | 
CC[C@]1(O)C[C@@H]2CN(CCc3c([nH]c4ccccc34)[C@@](C(=O)OC)(c3cc4c(cc3OC)N(C)[C@H]3[C@@](O)(C(=O)OC)[C@H](OC(C)=O)[C@]5(CC)C=CCN6CC[C@]43[C@@H]65)C2)C1 |  | inactive and 22.4 µM (active)
Cc1ccc(-c2nn(CC(C)(C)C)c3ncnc(N)c23)cc1 | -24.1% (inactive) | 
CN1CCCCCC1C(=O)NCCN1Cc2ccccc2OC(c2ccsc2)C1 (stereo not drawn) | 4.6% (inactive) | 
CCOc1ccc(NS(=O)(=O)c2ccc(N)cc2)nn1 | 2.16% (inactive) | 
COc1ccccc1-c1nc(NCCNC(C)=O)c2ccccc2n1 | 0.865% (inactive) | 
Cc1cnc(C(=O)N2CCOc3ccc(CN4CCCC(C(=O)c5cccnc5)C4)cc3C2)[nH]1 (stereo not drawn) | -5.06% (inactive) | 
CC[C@H](C)[C@H](NC(=O)[C@@H](N)CCC(=O)O)C(=O)N[C@@H](CC(C)C)C(=O)N[C@@H](CC(=O)O)C(=O)N[C@H](C(=O)N1CCC[C@H]1C(=O)N[C@@H](CO)C(=O)N[C@H](C(=O)O)[C@@H](C)O)C(C)C | -17.7% (inactive) | 
CC(C)(Cc1c[nH]c2ccc(Cl)cc12)NCCOc1ccccc1OCC1CC1 |  | 28.2 µM (active)
CC[C@H](C)[C@H](NC(=O)[C@H](CCCNC(=N)N)NC(=O)[C@H](CCCNC(=N)N)NC(=O)[C@H](CC(C)C)NC(=O)[C@H](Cc1ccccc1)NC(=O)CNC(=O)CNC(=O)[C@@H](N)Cc1ccc(O)cc1)C(=O)N[C@@H](CCCNC(=N)N)C(=O)N1CCC[C@H]1C(=O)N[C@@H](CCCCN)C(=O)N[C@@H](CC(C)C)C(=O)N[C@@H](CCCCN)C(=O)N[C@@H](Cc1c[nH]c2ccccc12)C(=O)N[C@@H](CC(=O)O)C(=O)N[C@@H](CC(N)=O)C(=O)N[C@@H](CCC(N)=O)C(=O)O | 2.04% (inactive) | 
O=C(NCc1ccco1)O[C@@H]1C(=O)c2cc(Br)ccc2O[C@H]1c1ccc2c(c1)OCO2 | -1.63% (inactive) | 
CC(C)C[C@@H](CC(=O)N[C@@H](CCC(=O)O)CC(=O)O)NC(=O)[C@@H]1CCCC[C@H]1NC(=O)C[C@@H](NC(=O)C[C@H](CO)NC(=O)[C@@H]1CCCC[C@H]1N)C(C)C | -3.83% (inactive) | 
C=CC1=C2C=C(C3CC3)N(C(CO)CO)C=C2C(=O)C(C)(OC(=O)c2ccco2)C1=O (stereo not drawn) | 4.32% [at 8.59 µM] (inactive) | 
COc1c(O)c2c(=O)cc(OC)c3c4c(OC)cc(=O)c5c(O)c(OC)c6c(c(c1C[C@@](C)(O)[C@H]6C(C)=O)c23)c54 |  | 35.5 µM (active)
O=c1c(CN2CCOc3ccc(CN4CCC(Oc5cccnc5)CC4)cc3C2)coc2ccccc12 | -25.2% (inactive) | 
CC1(C)OC[C@@H](COC(=O)CCc2ccc(OC[C@@H](O)CNCCNC(=O)N3CCOCC3)cc2)O1 | inactive | 
CNCC[C@H](Oc1ccc(C(F)(F)F)cc1)c1ccccc1 |  | inactive and 28.2 µM (active)
COc1ccccc1N1CCN(CCN2C(=O)c3ccccc3C(C)(C)C2=O)CC1 | inactive | 
CC1(C)S[C@@H]2[C@H](N=CN3CCCCCC3)C(=O)N2[C@H]1C(=O)O | 3.64% (inactive) | 
COc1ccc(CCNc2ncnc3sc(C(=O)N4CCCC4)c(C)c23)cc1OC | -8.35% (inactive) | 
O=C(Nc1ccc(C(=O)O)c(O)c1)c1ccccc1 | -5.82% (inactive) | 
